Bcl-xL primary – blocks human Bcl-xL binding to Bim BH3 peptide. AID 2129. inhibition, % at 10.9 µM. 0.7% of 320,000 active. Q07817. GST-Bcl-xL / FITC-Bim BH3 peptide fluorescence polarization;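 active = inhibition above the mean of all tested compounds plus 3 SD, cutoff set per campaign, cut at about 30% in these data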;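 note: 0% = DMSO wells and 100% = unlabeled Bim-BH3 peptide competitor; inhibitors lower millipolarization by displacing the labeled peptide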
Bcl-2 Bim block – disrupts Bim peptide binding to human Bcl-2 | P10415 | Bead-based flow cytometry, Bim peptide-Bcl-2 binding | inhibition, % at 10 µM | 0.06% of 190,000 active; in the data active = inhibition above about 40%;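 note: 0% = no compound wells with probe peptide and 100% = reference peptide inhibitor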
Target sequence (P10415 whole entry, looked up): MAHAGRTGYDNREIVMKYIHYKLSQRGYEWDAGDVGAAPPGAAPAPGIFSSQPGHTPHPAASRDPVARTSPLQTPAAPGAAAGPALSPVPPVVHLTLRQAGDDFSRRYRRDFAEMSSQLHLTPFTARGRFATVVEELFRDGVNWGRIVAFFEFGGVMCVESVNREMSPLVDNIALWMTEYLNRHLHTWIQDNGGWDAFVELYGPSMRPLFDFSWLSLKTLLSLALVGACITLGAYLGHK
Bim-Bcl-B – inhibitors of Bim-Bcl-B interaction, human; bead-based flow cytometry, Bim peptide-Bcl-B binding; 0.073% of 190,000 active; inhibition, % at 10 µM; Q9HD36; AID 951;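 note: 0% = tracer peptide without compound and 100% = reference inhibitor peptide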
Bim-Bfl-1 – human Bim-Bfl-1 interaction inhibition; Bead-based flow cytometry, Bim-Bfl-1 binding inhibition; inhibition, % at 10 µM; 0.12% of 190,000 active; AID 1008;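 note: 0% = wells without compound plus tracer and 100% = blocker peptide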
Target sequence (Q16548 whole entry, looked up): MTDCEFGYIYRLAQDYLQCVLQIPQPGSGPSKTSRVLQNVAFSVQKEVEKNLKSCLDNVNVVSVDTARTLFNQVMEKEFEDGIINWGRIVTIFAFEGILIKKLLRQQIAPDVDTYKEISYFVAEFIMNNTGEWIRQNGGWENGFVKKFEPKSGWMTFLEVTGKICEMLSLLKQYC
Bcl-W Bim block – disrupts Bim peptide binding to human Bcl-W | Q92843 | bead-based flow cytometry | inhibition, % at 10 µM | 0.02% of 190,000 active;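 note: 0% = bound tracer without compound and 100% = peptide blocker; higher means less fluorescent Bim peptide bound to Bcl-W beads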
Bcl-XL Bim block – inhibitors of Bim-Bcl-XL interaction, human. Q07817. Bim peptide-Bcl-XL binding, bead flow cytometry, fluorescence. inhibition, % at 10 µM. 0.04% of 190,000 active
An asterisk follows results filed as active; · = no result given; + = active, no number. In the library only some 0.81% were active in any assay of this set; here they are far more common. Cut-off read from the data, not from the text of the source, unless noted: active = inhibition above about 40%.

SMILES | Bcl-xL primary | Bcl-2 Bim block | Bim-Bcl-B | Bim-Bfl-1 | Bcl-W Bim block | Bcl-XL Bim block
CCCc1cc(=O)[nH]c(-n2[nH]c3c(c2=O)CCCC3)n1 | 47* | 0 | 0 | -1 | 1 | 0
CN(CC(=O)Nc1sccc1C#N)C1CCCCC1 | 61* | -9 | -1 | -4 | -5 | -5
O=c1oc2c3c4c(cc2s1)CCCN4CCC3 | 130* | 1 | 1 | 6 | 1 | -1
CCN1CCN(Cc2c(O)ccc3c(=O)c(-c4ccccc4OC)coc23)CC1 | 1 | -2 | -1 | -1 | -1 | -1
CCc1ccc[n+](-c2[nH]c(=O)sc2/C=N/NC([S-])=Nc2ccccc2)c1 | 122* | -9 | -12 | -6 | -5 | -6
COC(=O)\C(C(C)=O)=C(/C=C/C=C/N(C)C)N(C)C | 32* | -3 | 0 | -4 | 0 | 0
CCO/C=C1\SC(=S)N(c2ccc(Cl)cc2)C1=O | 14 | · | · | · | · | ·
c1ccc(CSc2nnc(-c3ccco3)n2Cc2ccco2)cc1 | 2 | -8 | -3 | -9 | 1 | -7
NC(=O)c1cc2ccc(O)cc2oc1=NCc1ccccc1 | 129* | -9 | -8 | -21 | -1 | -5
O=C(CCCN1C(=O)/C(=C\c2cccs2)SC1=S)Nc1ccc(O)cc1C(=O)O | 17 | · | · | · | · | ·
COc1cc([N+](=O)[O-])cc(/C=C2/SC(=S)N(Cc3ccccc3)C2=O)c1O | 49* | · | · | · | · | ·
O=C1C2C3C=CC(C3)C2C(=O)N1c1cccc2cccnc12 (configuration not stated) | 11 | -9 | -11 | -19 | -7 | -9
Cc1cccn2c(=O)c3cc(C(=O)NCc4ccco4)c(=N)n(CCc4ccccc4)c3nc12 | 33* | · | · | · | · | ·
CN(C)/C=C1/C=C(c2ccccc2)OC1=O | -4 | -7 | -8 | -17 | 0 | -6
CCOc1ccc(C=Nc2cccc3ncccc23)cc1 | 4 | 17 | 4 | 12 | -3 | -2
N#Cc1cc(C(=O)c2cc(F)ccc2O)cn(-c2nccs2)c1=O | 38* | 2 | -2 | 1 | 0 | -2
O=C(c1cccc(S(=O)(=O)Nc2ccccc2Cl)c1)N1CCN(c2ccccc2O)CC1 | 8 | · | · | · | · | ·
CCC1(C)Cc2c(C#N)c(N)sc(=S)c2CO1 (configuration not stated) | 25 | 0 | -10 | 0 | 4 | 0
O=C(c1ccco1)N1CCN(C(=O)c2cc(-c3ccccn3)nc3ccc(Cl)cc23)CC1 | 40* | -4 | -1 | 1 | 4 | 0
COC(=O)c1cc2ccccn2c2c(C(=O)OC)c(C(=O)OC)cc1-2 | 21 | -4 | 2 | -12 | 9 | -6
COc1ccc(Cl)cc1-n1c(C)cc(C=O)c1C | -5 | 86* | 84* | 62* | 20 | 29
CC(=NCCCn1ccnc1)C1=C(O)c2ccccc2C1=O | 10 | 87* | 86* | 63* | 11 | 18
COc1ccc2c(c1OC)C(=O)N1C(C(=O)O)Cc3c([nH]c4ccccc34)C21 (configuration not stated) | 48* | -4 | -4 | -2 | 0 | -5
CC(NC(=O)C1CCN(S(=O)(=O)c2ccc3c(c2)NC(=O)CO3)CC1)c1ccccc1 (configuration not stated) | 6 | · | · | · | · | ·
NNC(=S)NCCc1ccccc1 | -1 | 2 | -1 | 5 | -4 | 1
SMILES | Bcl-xL primary | Bcl-2 Bim block | Bim-Bcl-B | Bim-Bfl-1 | Bcl-W Bim block | Bcl-XL Bim block
COc1ccc(NC(=O)C(c2ccc(Cl)cc2)C(C)C)cn1 (configuration not stated) | 36* | · | · | · | · | ·
COc1ccc(S(=O)(=O)NCC2CCC(C(=O)NCCCN3CCCC3=O)CC2)cc1 (configuration not stated) | 3 | · | · | · | · | ·
COc1ccc(NC(=O)CN(C)C(=O)C(Sc2ccccc2)c2ccccc2)cc1 (configuration not stated) | -7 | · | · | · | · | ·
Cc1occc1C(=O)NNC(=O)c1ccc(S(=O)(=O)N(C)C)cc1 | 7 | · | · | · | · | ·
COCCN(CCOC)Cc1c(O)ccc2c1O/C(=C\c1ccco1)C2=O | 106* | · | · | · | · | ·
O=C1c2cccc(O)c2C(=O)c2c(O)cccc21 | 119* | 3 | -18 | 5 | 0 | 0

Assay outcomes: PubChem, several laboratories
